Results on 39 compounds are retold here after ChEMBL document CHEMBL3988442, “University of Dundee, Small-Polar-MMV Screening Library” (2021).

This test addresses AMP-activated protein kinase, AMPK (Homo sapiens) (UniProt P54646+O43741+P54619+Q9UGJ0+Q9Y478+Q13131+Q9UGI9). Put plainly: AMP-dependent Kinase enzyme assay. An in vitro enzyme assay that detects ADP turnover that is directly proportional to AMPK activity. This uses naive AMPK that is activated during the assay with MK-8722. Type of test: functional. Also noted: scale not given: direction of the effect not stated beside the values. The following applies: 30 µM.
With `COc1cccc(CCC(=O)Nc2c(C)nn(C)c2C)c1OC`, the Percent Effect stood at 15.8%.

In the case of `CCS(=O)(=O)N1CCCN(CCCOC)CC1`, the Percent Effect amounted to 19%.

On to `COCc1cc(N(C)Cc2cc(C(C)(C)C)n[nH]2)ncn1`, for which the Percent Effect is -7.3%. On to `CN1CC=C(CCN(C)C(=O)CCc2ccccc2)CC1`, for which the Percent Effect is -0.771%. On to `Cc1ncc2c(n1)CN(Cc1nc(-c3ccsc3)oc1C)CC2`, for which the Percent Effect is -40.6%. On to `CN1CCN(c2ncc(CNCCCc3cccc(F)c3)cn2)CC1`, for which the Percent Effect came out at 4.72%. With `c1nc(N2CCOCC2)sc1-c1cncn1CCCN1CCCCC1`, the Percent Effect is -0.295%. Consider `CN(C)c1ccc(C(=O)Nc2ccn(CC(N)=O)n2)cn1`, for which the Percent Effect was 10.9%. For the compound `Fc1cccc(CN2CCC[C@@H](Cn3nnc(-c4ccccn4)n3)C2)c1`, the Percent Effect came out at 10.2%. The figure for `CN(Cc1cn(CC2CCNCC2)nn1)CC1CCCCO1` (centres undefined) is 7.46%; for `CC(C)c1nc(C2CCCN2CCN2CCCCC2)no1` (centres undefined) it is -7.59%; for `O=C(O)c1ccn(-c2ccccc2NC(=O)c2ccccc2Cl)n1` it is 5.51%. Take `CCCOc1cccc(OCc2ccon2)c1`: the Percent Effect was found to be 4.13%.

`Cc1cc(C)n2c(CNCc3ccc(OC(F)F)cc3)cnc2n1`: the Percent Effect is -12.4%. For `Cc1noc(C)c1C(=O)N(C)C(C)c1cccnc1` (centres undefined), the Percent Effect was -4.48%. As for `CCN1CC2(CCN(CC3COCCO3)CC2)OC1=O` (centres undefined), the Percent Effect is -1.21%. The figure for `Cc1nc(C)c(COc2ccc(S(=O)(=O)N(C)C)cc2)s1` is 4.6%; for `CNC(=O)CCOC(=O)c1cccc(-n2ccc(C(F)(F)F)n2)c1` it is 3.59%; for `Cn1ccnc1C1(O)CCN(C(=O)Cc2ccccc2)CC1` it is 13.3%. `CC(NCC(=O)NCC(=O)Nc1ccc(F)cc1)c1cccs1` (centres undefined): the Percent Effect amounted to 8.16%. Take `Cc1nc(CN2CCN(S(=O)(=O)N3CCCCC3)CC2)oc1C`: the Percent Effect was -4.45%. For `CCNC(=O)[C@@H]1C[C@H](N)CN1C(=O)c1c[nH]c2ccccc12`, the Percent Effect was 6.06%. The value for `Cc1cc(N(C)C)nc(N2CCn3c(nnc3C3CC3)C2)n1` was -2.99%; that for `COCCC(=O)N(CCC#N)c1ccc(C)c(C)c1` was -6.74%. Take `Cc1ccc(F)c(CNc2ccn(CCC(N)=O)n2)c1`: the Percent Effect is -4.33%.

Turning to `CCc1nnc(CNC(=O)CCC2CCCCN2C)s1` (centres undefined), the Percent Effect is -10.9%. On to `O=c1[nH]nc(CNCc2ccc(OC34CCCN(CC3)C4)cc2)[nH]1` (centres undefined), for which the Percent Effect is -7.25%. In the case of `COc1c(F)cc(NC(=O)N2CCC(CSC)C2)cc1F` (centres undefined), the Percent Effect is 2.71%. Turning to `CC(C)Cc1cc(CNC(=O)c2ccccc2C2CCNC2)no1` (centres undefined), the Percent Effect was determined as 3.3%. For `COCCNS(=O)(=O)c1c(C)sc2ccccc12`, the Percent Effect was -3.2%.

For `Cc1ccc(C2(O)CCN(C(=O)Cn3cc(C)c(=O)[nH]c3=O)CC2)nc1`, the Percent Effect turned out to be 7.31%. For the compound `COc1ccc(NC(=O)c2cnc(C3CCN(C(C)=O)C3)nc2C)cc1` (centres undefined), the Percent Effect is -1.66%. The figure for `N#Cc1ccc(CN(CC(N)=O)Cc2cccc(F)c2)cc1` is -6%; for `Cc1ccc2nc(CN3CCCCC3C(=O)N3CCOCC3)cn2c1` (centres undefined) it is 8.07%. Regarding `Cc1ccccc1CN1CCCC1c1cccc(Nc2nccs2)n1` (centres undefined), the Percent Effect was found to be 16.4%.

As to `CN(CC(=O)Nc1ccccc1)C(=O)CN(C)c1ccc(Cl)cn1`, the Percent Effect came to 2.82%. Turning to `COc1ccc(NC(=O)N2CCCC(CO)C2)c(C)c1` (centres undefined), the Percent Effect was -4.81%. `Cc1cc(Oc2ccc(NC(=O)C3CC3)cc2)cc(C2CCNCC2)n1`: the Percent Effect is -9.8%. Regarding `CN1CC2(CCN(C(=O)c3ccc(=O)n(C)c3)CC2)CC1=O`, the Percent Effect was -1.98%.
